Assay results published in the supplement of paper PMC3334620.
Over roughly 33,000 sequences, “E-score (-0.5 to 0.5)” has its median near -8e-05; the highest 2% begin near 0.23. The list comes from a sample in which the highest values are over-represented; it also holds similar and randomly drawn sequences.

What follows are sequences tested against T1, Nrg2 (UniProt P38082) (assay: PBM E-score (8-mer binding enrichment) (E-score (-0.5 to 0.5)); higher = stronger / more preferred TF binding). Conditions: protein concentration: 100 nM; construct: GST-full length.
T1 sequence: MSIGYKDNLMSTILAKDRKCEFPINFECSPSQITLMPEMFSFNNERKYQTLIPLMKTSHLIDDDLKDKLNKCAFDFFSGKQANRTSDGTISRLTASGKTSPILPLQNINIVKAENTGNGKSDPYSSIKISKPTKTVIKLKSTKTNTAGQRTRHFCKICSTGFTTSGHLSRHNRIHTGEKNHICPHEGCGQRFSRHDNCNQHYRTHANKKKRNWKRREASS
Method: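 Universal 'all 10-mer' protein binding microarrays (Agilent AMADID 015681) probed with GST-tagged S. cerevisiae TFs (full-length or DBD) made by in vitro transcription/translation (PURExpress), about 100-200 nM. Bound TF was detected with fluorescent anti-GST. Each ungapped 8-mer (which stands for itself and its reverse complement) is scored by the PBM enrichment score (E-score), a modified Wilcoxon-Mann-Whitney statistic from -0.5 to +0.5, computed with the Universal PBM Analysis Suite. Scale: above 0.35 generally sequence-specific binding.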

| Sequence | PBM E-score |
| --- | --- |
| GACTAGGA | -0.0424 |
| AGAGCTAC | 0.00658 |
| AGTGCAAG | 0.156 |
| CCAGACAG | -0.00394 |
| AAGTGCGG | 0.133 |
| AAGGGGCG | -0.117 |
| ATTAATTC | 0.229 |
| CGCCGCTC | 0.0612 |
| AAATCGCG | 0.233 |
| GATCCGAA | 0.243 |
| CATTTTCC | 0.0879 |
| ATAATTAA | 0.264 |
| CGGATAAC | 0.05 |
| CGAATTAA | 0.175 |
| CACGCGGG | -0.0425 |
| TGTTATAA | 0.163 |
| CCCGAACG | -0.0859 |
| AATGGCAT | 0.26 |
| CTAATTGC | 0.0943 |
| TCAATTCA | 0.102 |
| CTTTTAAA | -0.168 |
| CATTTCGC | 0.184 |
| CGGTCCAC | -0.222 |
| AATAAGAA | 0.233 |
| TAATAATA | 0.0963 |

| Sequence | PBM E-score |
| --- | --- |
| ACAGAGGA | 0.00257 |
| AATTTGAC | 0.127 |
| AGTGCTGA | -0.0594 |
| AACACGAC | 0.0492 |
| ATTAAACC | 0.199 |
| AACCCTGG | 0.315 |
| AAAGGGTT | 0.0608 |
| TTAAATAA | 0.186 |
| GCAGTGCA | -0.0476 |
| GCACTAAA | 0.0452 |
| CGAAGCGC | -0.0339 |
| AACAATCG | -0.0412 |
| TAACAATA | 0.132 |
| ATACTGTC | 0.256 |
| GCACTAGA | -0.0716 |
| CTATACTA | 0.111 |
| AGAACAAA | 0.208 |
| CGAGACCC | 0.263 |
| ACCAGAAC | 0.238 |
| CATCATTC | 0.0606 |
| GGGCTTCA | -0.103 |
| CCCGCCAA | -0.175 |
| GTAGTGGA | 0.152 |
| CCCTGAAA | 0.305 |
| CGAAGTTC | 0.0952 |

| Sequence | PBM E-score |
| --- | --- |
| CTTCTTGA | -0.0331 |
| GATTTCGC | 0.281 |
| ATCGCGCG | 0.241 |
| ATCCCTTA | 0.0558 |
| ACTAGTAA | 0.036 |
| ATTTTCTC | 0.106 |
| AAGTTGGA | 0.134 |
| TACTTCGA | 0.23 |
| AATATTCC | 0.233 |
| CGACACAG | -0.0558 |
| AGCGTCGA | 0.244 |
| GATATTAA | 0.147 |
| AAGAGATT | 0.00595 |
| GCTGAAAA | 0.114 |
| AATTGCTG | 0.257 |
| CCCAGCAA | 0.0725 |
| AAAAGTAG | 0.0358 |
| AGGGGTAG | -0.0372 |
| AACTTATT | 0.256 |
| AAGGGAGC | -0.187 |
| CAATACAG | 0.125 |
| CAGTAATA | 0.161 |
| AAGTGATT | 0.0989 |
| AGTTCGAG | 0.223 |
| ATTACAGG | 0.312 |

| Sequence | PBM E-score |
| --- | --- |
| AGTCCATA | 0.0684 |
| ACCGTTCA | -0.164 |
| AATGACGG | 0.125 |
| TCATATCA | 0.0508 |
| CAGTACTC | -0.171 |
| AACGAAAG | -0.0319 |
| AGTGGCTG | 0.126 |
| AACCTTAA | 0.293 |
| AAAGATAG | -0.188 |
| AATCGGCG | 0.0404 |
| ATCCGAAG | -0.0314 |
| CGGACGAC | -0.061 |
| AGCTACAC | 0.0938 |
| CCAGGGAG | -0.107 |
| CATACCAC | -0.0447 |
| GGACATCA | 0.0631 |
| GTTTGTGA | -0.00935 |
| ACTCTAGA | -0.0152 |
| AATCGCAT | 0.245 |
| ACTCTTTA | -0.0446 |
| ACCATCAC | -0.0188 |
| ATCCCTGG | 0.302 |
| GCCTGAGA | -0.0991 |
| GTGGCAGA | -0.276 |
| GTCGCGAA | 0.125 |

| Sequence | PBM E-score |
| --- | --- |
| ACCTCGAT | 0.147 |
| AACAGGGA | 0.176 |
| AACAATCC | 0.241 |
| ATATGGCC | -0.0218 |
| TCCAGAGA | -0.144 |
| CCCCCTGA | -0.00244 |
| TCTTCTAA | -0.0126 |
| ACATAAAC | 0.0128 |
| AATATAGT | 0.206 |
| ACTAGGAC | -0.00051 |
| GTCCCAGA | -0.19 |
| ATACCCTC | 0.0223 |
| CAGCTGGA | 0.123 |
| ATTGCGTC | 0.237 |
| AAGCCACC | -0.198 |
| ACTCAATC | 0.0391 |
| ACGACCAT | -0.0998 |
| AACTTTGA | -0.0178 |
| CGTTAAAG | 0.00135 |
| CAACAGGC | -0.129 |
| ATCTCATC | 0.0993 |
| ATCTATGC | 0.117 |
| AACCCCAG | 0.237 |
| AAATGCGC | 0.272 |
| GACAGGGA | 0.252 |

| Sequence | PBM E-score |
| --- | --- |
| TCGCGAAA | 0.161 |
| AGGGAATA | 0.245 |
| ATAAATTC | 0.0818 |
| AACCCATA | 0.24 |
| AAGGGTCG | 0.132 |
| GTGAACGA | -0.00481 |
| AACGAGGC | -0.139 |
| AATAAATG | 0.158 |
| CGCTCGGC | 0.0597 |
| AACTGTCC | -0.0683 |
| GAAGGGAC | 0.159 |
| TCTACGCA | 0.0696 |
| CAGGGACC | 0.4 |
| AGCCAGGA | -0.0522 |
| CGCTACTC | -0.0612 |
| AACCCGAA | 0.0237 |
| GGCGAGCC | -0.0861 |
| AACTGCAT | 0.232 |
| ATCTTGCG | -0.0421 |
| CAAACCAA | 0.214 |
| AGATTGCG | 0.00885 |
| CGCCCGCA | 0.229 |
| ACCAGTCG | -0.149 |
| ATCCGAAT | 0.251 |
| TCACTGCA | 0.167 |

| Sequence | PBM E-score |
| --- | --- |
| GTAAATCA | 0.24 |
| CTCTCAAC | -0.121 |
| TGGTTCAA | 0.103 |
| ATCCGTAA | -0.136 |
| GCGCACGA | 0.238 |
| ATGGTGGA | -0.0629 |
| CGCTAGCC | -0.255 |
| GACGGATC | -0.153 |
| GCATTGCC | -0.0164 |
| ATACATAT | 0.235 |
| AACAAGGT | 0.0681 |
| AAATCGCA | 0.158 |
| CTTCGTCC | -0.114 |
| AATTCCCG | -0.0292 |
| GAATATTA | 0.232 |
| ACTACTAA | -0.00741 |
| CTCGCGAA | -0.00662 |
| GATTCGAC | 0.141 |
| GCCTGGTA | 0.0618 |
| CTTGTGCC | -0.222 |
| TAATATCA | 0.0975 |
| CTGCTTTA | 0.23 |
